Assay results reported in PubChem BioAssay AID598 (SRMLSC, 2007).
Out of some 85,000 compounds screened, about 5,100 (6%) were called active.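 Rule for the calls: active = viability at or below 40%; inactive = viability above 40%.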 For the sample, actives were picked, then their nearest neighbours and some compounds at random.

Experiment: H69AR cell viability reduction – human, 86K library, primary screen (AID 598);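 note: multidrug resistant small cell line overexpressing MRP-1 efflux transporter; 100% = mean luminescence of untreated control wells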
Conditions: H69AR lung tumor viability, ATP luminescence, 72 h; at 10 µM; active compounds read low

Row | Compound | viability
1 | O=C1NC(Nc2nc3ccccc3s2)(C(F)(F)F)C(=O)N1C1CCCCC1 (centres undefined) | 13.4% (active)
2 | COc1ccc2oc(C)c(NC(C)=O)c2c1 | 97.4% (inactive)
3 | CCn1nnnc1SCC(=O)c1ccc(C)cc1C | 101% (inactive)
4 | CC(Cc1cccs1)NC(=O)NC1CCCCC1 (centres undefined) | 87% (inactive)
5 | COc1ccc(-c2ccc(-c3noc(-c4ccncc4)n3)c(OC)n2)cc1 | 93.4% (inactive)
6 | CNC(=S)N1N=C(c2ccccc2)CC1c1ccc(Br)cc1 (centres undefined) | 76.7% (inactive)
7 | COC(=O)C1=C(C(=O)OC)C2(OC1c1ccc(Br)cc1)C(=O)c1ccccc1C2=O (centres undefined) | 106% (inactive)
8 | CC(=O)c1cccc(NC(=O)C2CCCN2S(=O)(=O)c2cccc3nsnc23)c1 (centres undefined) | 88.1% (inactive)
9 | Cc1ccc(S(=O)(=O)c2c(COC(=O)c3cccc(Cl)c3)c(-c3ccccc3)nn2C)cc1 | 87.9% (inactive)
10 | CS(=O)(=O)N(CC(=O)Nc1ccc(Cl)c(Cl)c1)C1CCCCC1 | 16.6% (active)
11 | CC(C)CCNc1nc(N2CCCC2)c2c(c1C#N)CCN(C)C2 | 1.84% (active)
12 | Cc1ccoc1C(=O)Nc1cccc(Oc2ccccc2)c1 | 112% (inactive)
13 | O=C(NCCCN1CCCCC1)c1ccc2c(c1)NC(=O)C(N1CCOCC1)S2 (centres undefined) | 98.8% (inactive)
14 | Cc1ccccc1NC(=O)Cc1nnc(SCC(=O)N2CCN(c3ccccc3)CC2)n1C | 94% (inactive)
15 | C=C1c2cc(CC)ccc2NC(=O)N1c1ccc(C)cc1 | 91.4% (inactive)
16 | CCOC(=O)c1cnn(Cc2ccccc2Cl)c1N | 96.2% (inactive)
17 | CCCC(=O)N1c2ccccc2NC2=C(C(=O)CCC2)C1c1ccc(F)cc1 (centres undefined) | 92.9% (inactive)
18 | O=C(C(c1ccccc1)c1ccccc1)N1CCN(CC(O)COc2ccccc2)CC1 (centres undefined) | 27.1% (active)
19 | CCC(c1nnnn1Cc1ccco1)N(Cc1cc2cc(OC)ccc2[nH]c1=O)C1CCCCC1 (centres undefined) | 76.8% (inactive)
20 | CCOCc1nnc(NC(=O)CSc2ccc(C)cc2)s1 | 94.8% (inactive)
21 | N=c1n(Cc2ccc(Cl)cc2)c2ccccc2n1CC(O)c1ccco1 (centres undefined) | 14.7% (active)
22 | O=C(c1ccc(Cl)cc1)c1ccc(OCC(O)CN2CCCCC2)cc1 (centres undefined) | 64.1% (inactive)
23 | Cc1cc(NC(=O)CS(=O)(=O)c2cn(C)c3ccccc23)no1 | 78.6% (inactive)

Row | Compound | viability
24 | Cc1ccnc(-n2sc3ccccc3c2=O)n1 | 1.54% (active)
25 | CCc1ccc(NC(=O)CN2C(=O)CSC2=O)cc1 | 93% (inactive)
26 | CCOc1cc(-c2cc(-c3ccc(OC)cc3)nc(N)c2C#N)ccc1O | 51% (inactive)
27 | CCOC(=O)N1CCC(NC(=O)c2ccc3nc(N4CCOCC4)sc3c2)CC1 | 95.7% (inactive)
28 | Cc1ccccc1-n1c(SCC(=O)NCc2cccs2)nnc1-c1ccncc1 | 89.8% (inactive)
29 | Cn1c(=O)c(=O)n(C)c2cc(S(=O)(=O)NCCc3ccccc3)ccc21 | 94.1% (inactive)
30 | Cc1cccc(S(=O)(=O)CC(=O)Nc2nc(-c3ccccc3)cs2)c1 | 99.7% (inactive)
31 | COc1ccc(C(=O)OCC(=O)NCC2CCCCC2)cc1S(=O)(=O)N1CCCc2ccccc21 | 72.3% (inactive)
32 | CC(C)Oc1ccc(Oc2ccc(C(F)(F)F)cn2)cc1 | 98.7% (inactive)
33 | CC1=CC(=O)C=CC1(C)C(Cl)(Cl)Cl (centres undefined) | 105% (inactive)
34 | COC(=O)c1c(C)c(C)nc(N)c1C#N | 98.1% (inactive)
35 | Cc1sc2nc(SCC(N)=O)n(C)c(=O)c2c1C | 84.1% (inactive)
36 | COc1ccc(C)cc1NC(=O)CCS(=O)(=O)c1cccc2nonc12 | 89% (inactive)
37 | Cc1noc(NS(=O)(=O)c2ccc(N/C=C/C(=O)c3ccccc3)cc2)c1C | 76.1% (inactive)
38 | O=C(Cn1cnc2c(nnn2Cc2ccc(F)cc2)c1=O)NCc1ccc2c(c1)OCO2 | 95.8% (inactive)
39 | COc1ccc(-c2nnc(SCc3cccnc3)o2)cc1 | 53.3% (inactive)
40 | COC(=O)Nc1nc2ccc(Sc3ccccc3)cc2[nH]1 | 17.5% (active)
41 | Nc1c(-c2ccc(F)cc2)cnn1C1CCS(=O)(=O)C1 (centres undefined) | 98% (inactive)
42 | CCNS(=O)(=O)c1ccc(NC(=O)Nc2cccc(C(F)(F)F)c2)cc1 | 9.94% (active)
43 | OC(COc1ccccc1)Cn1cc(Br)cn1 (centres undefined) | 109% (inactive)
44 | CCCN1CC=C2C(C#N)=C(N)C(C#N)(C#N)C(c3cc(OC)ccc3OC)C2C1 (centres undefined) | 31.8% (active)
45 | COc1cc(S(=O)(=O)N(Cc2cccs2)C2CC2)ccc1-n1cnnn1 | 68% (inactive)
46 | Cc1cc(NC(=O)c2cc(-c3cccs3)on2)nn1Cc1ccc(Cl)cc1 | 26.1% (active)

Row | Compound | viability
47 | Cc1noc(C)c1CSCC(=O)Nc1nc2ccc(Oc3ccccc3)cc2s1 | 76.8% (inactive)
48 | Cc1nn(C(C)CC(=O)O)c(C)c1C (centres undefined) | 98.2% (inactive)
49 | CCOC(=O)CSc1nnc(-c2ccncc2)o1 | 95.7% (inactive)
50 | O=C(Nc1c(-c2ccccc2)nc2c(Br)cc(Br)cn12)c1ccco1 | 29.5% (active)
51 | COc1ccc(CN2CCCCC2C)cc1OC (centres undefined) | 105% (inactive)
52 | COC(CNC(=O)Cn1ncc2ccsc2c1=O)OC | 101% (inactive)
53 | C=CCNC(=O)c1cc2nc(C3CC3)cc(C(F)F)n2n1 | 91.1% (inactive)
54 | COc1cccc(OCC(O)CN2CCN(CCO)CC2)c1 (centres undefined) | 96.9% (inactive)
55 | COc1ccccc1NC(=O)C1=C(C)Nc2nnnn2C1c1cccc(Br)c1 (centres undefined) | 45.1% (inactive)
56 | CC(=O)c1ccc(Oc2cc(C)nc(-n3nc(C)cc3C)n2)cc1 | 23.4% (active)
57 | Cc1cccc(NC(=O)CSc2nnc(-c3ccco3)o2)c1 | 96.2% (inactive)
58 | CCOC(=O)CN1C(=O)C(=O)c2cc(C)ccc21 | 20.2% (active)
59 | N=c1c2c3c(sc2nc2n1CCCCC2)CCCC3 | 84% (inactive)
60 | Cc1ccccc1-n1nc(C)c2cc(C(=O)NC3CC3)sc21 | 66.4% (inactive)
61 | N#CC1=C(N)Oc2c(sc3ccccc23)C1c1ccco1 (centres undefined) | 14.4% (active)
62 | Cc1[nH]n(-c2ccc(Cl)cc2)c(=O)c1/C=N/n1c(C)nc2ccccc2c1=O | 50.4% (inactive)
63 | FC(F)(F)c1cnc(Oc2ccccc2-c2nnc(-c3ccc(Cl)cc3)o2)c(Cl)c1 | 92.2% (inactive)
64 | O=C(Nc1ccc(-c2nnc(-c3ccccc3)o2)cc1)C1CCCO1 (centres undefined) | 86% (inactive)
65 | CC(=O)Nc1ccc(S(=O)(=O)N2CCN(C(=O)c3ccccc3F)CC2)cc1 | 85.2% (inactive)
66 | O=C(NC(C(=O)NCCN1CCOCC1)C12CC3CC(CC(C3)C1)C2)C1CCCCC1 (centres undefined) | 90.9% (inactive)
67 | O=C(Nc1nncs1)c1cccc(S(=O)(=O)N2CCCCC2)c1 | 94.8% (inactive)
68 | CNc1nc(SC)nc(N(C#N)CC(=O)OC)n1 | 92.4% (inactive)
69 | CCOC(=O)c1sc(NC(=O)c2ccncc2)nc1C | 96.2% (inactive)
